# From PubChem BioAssay (Tox21)
# Several values for one entry are separate records, joined by “and”; a condition that tells them apart may be missing. Equal values may be shown once. Results filed as inconclusive are left out. A call without a number means that no potency is given here. More than one record can exist for a structure, and the calls need not agree. Activity calls are given as the source filed them. Unless noted, the call rests on the fitted dose curve; in most records, active means well fitted curve in the direction sought with a large enough effect in the repeat runs; inconclusive means weak or mixed curves; inactive means no such curve, though single readings can be large; an effect the other way counts as inactive or inconclusive.
# Columns and labels:
# [1] = qHTS assay to identify small molecule antagonists of the sonic hedgehog signaling (Shh) pathway (AID 1259369; calls by dose curve; further: nearly all actives have a fitted effect of over 45% in size; further: potency means the concentration at half of the fitted maximal effect)
# Outline: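 Read-out is luminescence from a firefly luciferase gene controlled by the Gli1 response element, in 3T3Gli1-Luc cells pre-incubated 4hr then exposed to compounds and conditioned medium for 24hr.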
# [2] = qHTS assay to identify small molecule agonists of the androgen receptor (AR) signaling pathway in the presence of an antagonist - cell viability counter screen (AID 1259379);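 further: MDA-kb2 human breast cancer cells carrying an MMTV luciferase reporter; series mostly up to about 92 µM; nearly all actives have a fitted effect of over 25% in size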
# Outline: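 Each compound was tested at 15 concentrations on MDA-kb2 cells in the presence of 3.0uM nilutamide. Viability was measured by CellTiter-Fluor fluorescence after a 16 hr incubation at 37C in a CO2-free atmosphere.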
# [3] = qHTS assay to identify small molecule agonists of the estrogen receptor beta (ER-beta) signaling pathway - cell viability counter screen (AID 1259380); further: nearly all actives have a fitted effect of over 30% in size; further: potency means the concentration at half of the fitted maximal effect
# Outline: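 Compounds dissolved in DMSO were pin-transferred onto ER-beta-UAS-bla HEK293T cells that had settled 6 hr, and exposure ran 16 hr at 37C. Following the reporter read, CellTiter-Glo luminescence after 30 min at room temperature indicated cytotoxicity.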
# [4] = qHTS assay to identify small molecule antagonists of the estrogen receptor beta (ER-beta) signaling pathway - cell viability counter screen (AID 1259382); further: series mostly up to about 92 µM; nearly all actives have a fitted effect of over 55% in size
# Outline: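 CellTiter-Glo ATP luminescence measured after the LiveBLAzer read in the same wells; ER-beta-UAS-bla HEK293T cells, 16 hr compound treatment with 1nM 17-beta-estradiol agonist at 37C, 5% CO2.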
# [5] = molecular target: Estrogen receptor (Homo sapiens) (UniProt P03372); test: qHTS assay to identify small molecule agonists of the estrogen receptor alpha (ER-alpha) signaling pathway in the presence of an antagonist (AID 1259383; calls by dose curve; further: nearly all actives have a fitted effect of over 15% in size; further: potency means the concentration at half of the fitted maximal effect; on activation: top concentration of the series differs between compounds)
# Outline: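 Luminescent ERE-luciferase reporter, VM7Luc4E2 cells (endogenous ER-alpha); 10.0nM ICI-182,780 final; 15-point compound titration; 22hr at 37C; ONE-Glo, 30min RT.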
# [6] = molecular target: Thyrotropin receptor (Homo sapiens) (UniProt P16473); test: qHTS assay to identify small molecule antagonists of the thyroid stimulating hormone receptor (TSHR) signaling pathway (AID 1259385; calls by dose curve; further: nearly all actives have a fitted effect of over 20% in size)
# Outline: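 TSHR-HEK293 cells were plated and held 18 h at 37C/5% CO2, then given compound plus Ro20-1724 and stimulated with TSH at 1.5 ng/mL final. After 30 min at room temperature, cAMP was detected with cAMP-d2/anti-cAMP-cryptate (1 h) by fluorescence.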
# [7] = qHTS assay to identify small molecule agonists of the estrogen receptor alpha (ER-alpha) signaling pathway in the presence of an antagonist - cell viability counter screen (AID 1259386);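 further: cells exposed to compounds for 22 h at 37 °C before the viability read; nearly all actives have a fitted effect of over 30% in size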; further: potency means the concentration at half of the fitted maximal effect
# Outline: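 Using estrogen-depleted VM7Luc4E2 cells, the 15-concentration compound series was applied together with 10.0nM ICI-182,780 and incubated 22hr at 37C/5% CO2. Cell viability was then scored by CellTiter-Fluor.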
# [8] = molecular target: Progesterone receptor (Homo sapiens) (UniProt P06401); test: qHTS assay to identify small molecule agonists of the progesterone receptor (PR) signaling pathway (AID 1346784; calls by dose curve; further: nearly all actives have a fitted effect of over 30% in size)
# Outline: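 Beta-lactamase reporter read-out: after 16 hr compound treatment at 37C and a further 2 hr at room temperature with LiveBLAzer B/G FRET substrate, fluorescence was measured in PR-UAS-bla HEK 293T cells grown in 2% charcoal-stripped serum.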
# [9] = molecular target: Progesterone receptor (Homo sapiens) (UniProt P06401); test: qHTS assay to identify small molecule antagonists of the progesterone receptor (PR) signaling pathway (AID 1346795; active means well fitted inhibition curve with a large enough effect in the signal ratio in the repeat runs, not every such curve was filed as active; the % refers to the signal ratio; further: potency means the concentration at half of the fitted maximal effect)
# Outline: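 Read-out is fluorescence from the LiveBLAzer B/G FRET substrate, cleaved by a UAS-controlled beta-lactamase in PR-UAS-bla HEK293T cells after 16 hr exposure to compound plus 1 nM promegestone (final), followed by 2 hr at room temperature.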
# [10] = qHTS assay to identify small molecule antagonists of the progesterone receptor (PR) signaling pathway - cell viability counter screen (AID 1346798);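 further: HEK293T PR-UAS-bla cells stimulated with the agonist R5020; series mostly up to about 92 µM; nearly all actives have a fitted effect of over 50% in size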
# Outline: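 HEK293T PR-UAS-bla, 2% charcoal-stripped FBS; 4 hr pre-plate; cpd + R5020, 16 h 37C; LiveBLAzer read first; then CellTiter-Glo 30 min RT, luminescence.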
# [11] = qHTS assay to identify small molecule agonists of the progesterone receptor (PR) signaling pathway - cell viability counter screen (AID 1346799; calls by dose curve; further: nearly all actives have a fitted effect of over 45% in size; further: potency means the concentration at half of the fitted maximal effect)
# Outline: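 Luminescence from CellTiter-Glo, added after the beta-lactamase FRET read in the same wells, gave cytotoxicity in PR-UAS-bla HEK293T cells treated with compounds for 16 hr at 37C.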
# [12] = qHTS assay to identify small molecule antagonists of the TGF-beta/Smad signaling pathway - cell viability counter screen (AID 1346824); further: nearly all actives have a fitted effect of over 50% in size
# Outline: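 SBE-bla HEK 293T cells were plated overnight at 37 C, then given compounds in DMSO plus TGF-beta1 (added as 0.25 ng/mL solution) for 5 hr. After the bla read, CellTiter-Glo was added to the same wells and luminescence read after 30 min at room temperature.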
# [13] = qHTS assay to identify small molecule agonists of the TGF-beta/Smad signaling pathway - cell viability counter screen (AID 1346829); further: top concentration of the series differs between compounds; nearly all actives have a fitted effect of over 45% in size
# Outline: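 CellTiter-Glo luminescence readout; SBE-bla HEK 293T cells, overnight plating, compound 5 hr at 37 C/5% CO2, then bla substrate 2 hr RT, then CellTiter-Glo 30 min RT.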
# [14] = qHTS assay to identify small molecule agonists of the TGF-beta/Smad signaling pathway (AID 1346859; active means well fitted activation curve with a large enough effect in the signal ratio in the repeat runs, not every such curve was filed as active; the % refers to the signal ratio; further: series mostly up to about 77 µM)
# Outline: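 SBE-bla HEK 293T, 4,000 cells/well, plated o/n; cpd in DMSO, 5 hr, 37 C/5% CO2; B/G FRET substrate 2 hr RT; ex 405, em 460/530 nm.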
# [15] = molecular target: Estrogen receptor beta (Homo sapiens) (UniProt Q92731); test: qHTS assay to identify small molecule agonists of the estrogen receptor beta (ER-beta) signaling pathway (AID 1259377; active means well fitted activation curve with a large enough effect in the signal ratio in the repeat runs, not every such curve was filed as active; the % refers to the signal ratio)
# Outline: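 HEK293T ER-beta-UAS-bla; 2% charcoal-stripped FBS; cells pre-incubated 6 hr, compound 16 hr, 37C/5% CO2; LiveBLAzer B/G FRET substrate 2 h RT; fluorescence intensity read.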
# [16] = molecular target: Estrogen receptor beta (Homo sapiens) (UniProt Q92731); test: qHTS assay to identify small molecule antagonists of the estrogen receptor beta (ER-beta) signaling pathway (AID 1259378; active means well fitted inhibition curve with a large enough effect in the signal ratio in the repeat runs, not every such curve was filed as active; the % refers to the signal ratio; further: potency means the concentration at half of the fitted maximal effect)
# Outline: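 ER-beta-UAS-bla HEK293T (GripTite) cells in 2% charcoal-stripped FBS medium were preincubated 6 hr at 37C, dosed with compound, then stimulated with 1 nM E2 (final) for 16 hr; beta-lactamase reporter read by B/G FRET fluorescence after 2 hr substrate loading.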
# [17] = qHTS assay to identify small molecule agonists or antagonists of the thyroid stimulating hormone receptor (TSHR) signaling pathway - wild type cell line counter screen (AID 1259384; calls by dose curve)
# Outline: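 Wild-type HEK293 cells were plated 18 h at 37 C/5% CO2, pin-dosed with compound plus Ro20-1724 medium, held 30 min at room temperature, then given cAMP-d2 and anti-cAMP-cryptate; fluorescence was read after 1 h. Fifteen concentrations, triplicate.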
# [18] = molecular target: Thyrotropin-releasing hormone receptor (Homo sapiens) (UniProt P34981); test: qHTS assay to identify small molecule antagonists of the thyrotropin-releasing hormone receptor (TRHR) signaling pathway (AID 1346877; active means well fitted inhibition curve with a large enough effect in the repeat runs, not every such curve was filed as active; further: series mostly up to about 51 µM)
# Outline: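 Calcium signal in dye-loaded TRHR/HEK293 cells; compounds added 5 min before TRH (1 nM final); fluorescence monitored 3 min at 1 s steps.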
# [19] = molecular target: Thyrotropin-releasing hormone receptor (Homo sapiens) (UniProt P34981); test: qHTS assay to identify small molecule agonists of the thyrotropin-releasing hormone receptor (TRHR) signaling pathway (AID 1346891; calls by dose curve; further: series mostly up to about 58 µM)
# Outline: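 Intracellular calcium rise, read as fluorescence every second for 3 min, served as the agonist signal in dye-loaded HEK293 cells expressing TRHR; each compound ran at 15 concentrations in triplicate.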
# [20] = molecular target: Androgen receptor (Homo sapiens) (UniProt P10275); test: qHTS assay to identify small molecule agonists of the androgen receptor (AR) signaling pathway in the presence of an antagonist (AID 1259381; calls by dose curve; further: nearly all actives have a fitted effect of over 15% in size)
# Outline: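 Plated MDA-kb2 cells (3,000/well) were pre-incubated 5hr, given nilutamide (3.0uM final) or buffer, then dosed with compounds in DMSO at 15 concentrations. Luciferase activity was quantified by luminescence after 16hr at 37C.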
# Sequence of Thyrotropin receptor (Homo sapiens) (P16473 whole entry, looked up): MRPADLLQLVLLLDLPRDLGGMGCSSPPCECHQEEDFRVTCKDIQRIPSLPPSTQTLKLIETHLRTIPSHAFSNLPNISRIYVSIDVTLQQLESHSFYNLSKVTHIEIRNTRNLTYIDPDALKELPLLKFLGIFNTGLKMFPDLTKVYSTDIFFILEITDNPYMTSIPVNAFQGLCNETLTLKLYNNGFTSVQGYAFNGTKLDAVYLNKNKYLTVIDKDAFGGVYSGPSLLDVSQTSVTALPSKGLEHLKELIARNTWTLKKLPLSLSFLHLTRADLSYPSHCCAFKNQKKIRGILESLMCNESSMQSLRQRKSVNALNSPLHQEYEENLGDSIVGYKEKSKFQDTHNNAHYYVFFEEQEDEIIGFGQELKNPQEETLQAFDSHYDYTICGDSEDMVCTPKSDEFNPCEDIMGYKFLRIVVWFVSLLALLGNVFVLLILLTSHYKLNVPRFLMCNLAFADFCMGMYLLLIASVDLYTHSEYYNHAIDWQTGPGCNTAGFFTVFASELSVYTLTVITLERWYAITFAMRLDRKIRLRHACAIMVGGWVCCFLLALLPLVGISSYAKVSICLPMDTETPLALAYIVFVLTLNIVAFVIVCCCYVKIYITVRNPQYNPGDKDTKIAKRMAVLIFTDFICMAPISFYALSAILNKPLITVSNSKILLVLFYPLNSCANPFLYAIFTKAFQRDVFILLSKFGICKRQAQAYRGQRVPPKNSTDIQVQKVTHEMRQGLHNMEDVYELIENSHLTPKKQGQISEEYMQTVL
# Sequence of Estrogen receptor beta (Homo sapiens) (Q92731 whole entry, looked up): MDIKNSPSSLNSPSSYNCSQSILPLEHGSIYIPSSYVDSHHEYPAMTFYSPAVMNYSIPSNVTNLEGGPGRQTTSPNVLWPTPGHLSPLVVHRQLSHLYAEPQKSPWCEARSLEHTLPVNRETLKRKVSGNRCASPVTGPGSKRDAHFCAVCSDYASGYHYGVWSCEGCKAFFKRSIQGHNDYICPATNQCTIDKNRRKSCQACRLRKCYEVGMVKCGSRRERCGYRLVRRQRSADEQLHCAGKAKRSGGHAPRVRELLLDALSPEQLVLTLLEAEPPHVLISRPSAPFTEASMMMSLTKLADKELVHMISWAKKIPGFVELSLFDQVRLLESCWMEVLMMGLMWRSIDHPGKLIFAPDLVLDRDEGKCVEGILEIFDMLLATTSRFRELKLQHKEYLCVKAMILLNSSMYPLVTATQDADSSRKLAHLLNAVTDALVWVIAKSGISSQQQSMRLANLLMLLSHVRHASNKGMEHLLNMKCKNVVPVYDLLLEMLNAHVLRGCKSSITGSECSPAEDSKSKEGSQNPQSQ
# Sequence of Thyrotropin-releasing hormone receptor (Homo sapiens) (P34981 whole entry, looked up): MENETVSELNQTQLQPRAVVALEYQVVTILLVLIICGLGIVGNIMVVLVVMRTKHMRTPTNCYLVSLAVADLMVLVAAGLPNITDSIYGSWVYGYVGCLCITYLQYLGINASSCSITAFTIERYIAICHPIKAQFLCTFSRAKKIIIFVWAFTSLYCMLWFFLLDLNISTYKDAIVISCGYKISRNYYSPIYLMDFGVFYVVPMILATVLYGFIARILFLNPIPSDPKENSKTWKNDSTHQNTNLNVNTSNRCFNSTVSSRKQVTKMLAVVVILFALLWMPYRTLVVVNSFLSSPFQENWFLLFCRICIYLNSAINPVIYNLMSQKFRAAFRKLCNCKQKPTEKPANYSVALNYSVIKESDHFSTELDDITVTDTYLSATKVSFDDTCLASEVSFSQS
# Sequence of Progesterone receptor (Homo sapiens) (P06401 whole entry, looked up): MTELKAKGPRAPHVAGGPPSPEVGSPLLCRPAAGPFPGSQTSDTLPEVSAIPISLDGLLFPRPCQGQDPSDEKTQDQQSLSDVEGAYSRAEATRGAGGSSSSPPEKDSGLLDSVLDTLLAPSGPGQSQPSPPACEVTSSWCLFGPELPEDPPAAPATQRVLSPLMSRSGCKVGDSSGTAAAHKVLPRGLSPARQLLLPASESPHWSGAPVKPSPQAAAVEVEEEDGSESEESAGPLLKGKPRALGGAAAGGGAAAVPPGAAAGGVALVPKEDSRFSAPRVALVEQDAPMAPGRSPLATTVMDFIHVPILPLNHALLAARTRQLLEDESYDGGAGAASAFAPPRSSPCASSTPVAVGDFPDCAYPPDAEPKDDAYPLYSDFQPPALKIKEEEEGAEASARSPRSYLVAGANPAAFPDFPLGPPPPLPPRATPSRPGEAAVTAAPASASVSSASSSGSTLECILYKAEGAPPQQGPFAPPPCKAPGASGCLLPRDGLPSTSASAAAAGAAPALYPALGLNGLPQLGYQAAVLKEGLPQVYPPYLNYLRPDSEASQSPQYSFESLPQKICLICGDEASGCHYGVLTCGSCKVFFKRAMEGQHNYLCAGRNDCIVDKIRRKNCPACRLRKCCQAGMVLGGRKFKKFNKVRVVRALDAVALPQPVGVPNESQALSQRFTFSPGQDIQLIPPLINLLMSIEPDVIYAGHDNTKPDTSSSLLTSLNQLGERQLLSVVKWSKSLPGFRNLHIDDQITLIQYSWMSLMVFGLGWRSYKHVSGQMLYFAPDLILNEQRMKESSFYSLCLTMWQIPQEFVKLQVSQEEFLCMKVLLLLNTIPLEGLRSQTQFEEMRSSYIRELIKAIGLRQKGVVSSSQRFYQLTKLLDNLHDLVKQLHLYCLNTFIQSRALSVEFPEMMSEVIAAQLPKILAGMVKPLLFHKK
# Sequence of Estrogen receptor (Homo sapiens) (P03372 whole entry, looked up): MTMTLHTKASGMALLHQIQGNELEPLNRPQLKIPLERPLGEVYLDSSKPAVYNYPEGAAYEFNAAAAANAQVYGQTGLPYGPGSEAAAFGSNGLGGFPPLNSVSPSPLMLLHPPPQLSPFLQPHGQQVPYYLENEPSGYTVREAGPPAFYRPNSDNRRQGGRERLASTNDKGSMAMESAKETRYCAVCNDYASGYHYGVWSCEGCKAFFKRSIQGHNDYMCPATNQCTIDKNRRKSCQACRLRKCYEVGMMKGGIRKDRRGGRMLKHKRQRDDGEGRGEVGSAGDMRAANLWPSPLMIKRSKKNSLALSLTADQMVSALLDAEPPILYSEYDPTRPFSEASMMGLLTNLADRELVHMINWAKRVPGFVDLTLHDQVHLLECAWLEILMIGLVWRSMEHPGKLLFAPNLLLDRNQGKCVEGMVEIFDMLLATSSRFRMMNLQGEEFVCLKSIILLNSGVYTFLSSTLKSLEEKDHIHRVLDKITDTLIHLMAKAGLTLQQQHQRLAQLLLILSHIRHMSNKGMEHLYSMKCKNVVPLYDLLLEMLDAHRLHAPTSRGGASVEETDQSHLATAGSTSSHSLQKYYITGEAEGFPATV
# Sequence of Androgen receptor (Homo sapiens) (P10275 whole entry, looked up): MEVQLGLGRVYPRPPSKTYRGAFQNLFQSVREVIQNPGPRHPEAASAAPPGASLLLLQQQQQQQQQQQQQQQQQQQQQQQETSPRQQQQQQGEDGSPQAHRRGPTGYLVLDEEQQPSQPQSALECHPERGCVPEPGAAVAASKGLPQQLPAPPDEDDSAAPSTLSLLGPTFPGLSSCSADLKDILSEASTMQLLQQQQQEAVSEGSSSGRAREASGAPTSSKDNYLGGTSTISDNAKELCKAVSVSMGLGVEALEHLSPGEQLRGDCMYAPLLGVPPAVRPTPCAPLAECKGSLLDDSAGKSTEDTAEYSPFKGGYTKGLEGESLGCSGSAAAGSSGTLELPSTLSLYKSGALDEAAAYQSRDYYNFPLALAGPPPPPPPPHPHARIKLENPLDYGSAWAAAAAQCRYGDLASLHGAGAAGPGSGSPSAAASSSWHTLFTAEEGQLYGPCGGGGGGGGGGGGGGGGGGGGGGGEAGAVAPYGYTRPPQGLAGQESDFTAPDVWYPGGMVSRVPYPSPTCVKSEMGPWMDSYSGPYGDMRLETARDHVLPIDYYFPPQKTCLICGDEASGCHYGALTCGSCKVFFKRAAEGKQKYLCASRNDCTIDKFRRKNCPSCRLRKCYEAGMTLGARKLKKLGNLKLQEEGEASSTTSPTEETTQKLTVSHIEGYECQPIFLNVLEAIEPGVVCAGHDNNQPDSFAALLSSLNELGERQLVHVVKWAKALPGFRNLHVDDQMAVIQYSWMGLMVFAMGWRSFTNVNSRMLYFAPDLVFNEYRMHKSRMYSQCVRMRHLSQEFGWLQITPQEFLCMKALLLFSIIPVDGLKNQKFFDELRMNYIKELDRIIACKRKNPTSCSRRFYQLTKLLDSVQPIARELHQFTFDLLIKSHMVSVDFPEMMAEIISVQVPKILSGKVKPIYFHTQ
Compound,Potency [1],Potency [2],Potency [3],Potency [4],Potency [5],Potency [6],Potency [7],Potency [8],Potency [9],Potency [10],Potency [11],Potency [12],Potency [13],outcome [14],Potency [15],Potency [16],Potency [17],Potency [18],Potency [19],Potency [20]
C[C@]12C=CC(=O)C=C1CC[C@H]1[C@@H]3C[C@@H](O)[C@](O)(C(=O)CO)[C@@]3(C)C[C@H](O)[C@@]12F,inactive,inactive,inactive,inactive,inactive,inactive,inactive,inactive,inactive,inactive,inactive,inactive,inactive,inactive,–,–,–,–,–,–
Nc1ccc2c(O)cc(S(=O)(=O)O)cc2c1,inactive,inactive,15.4 µM (active),inactive,–,inactive,48.6 µM (active) and 21.7 µM (active),inactive,–,–,inactive and 9.69 µM (active),inactive,inactive,inactive,inactive,2.73 µM (active),inactive,inactive,inactive,–
COc1ccc(C(=O)c2ccccc2O)c(O)c1,17.2 µM (active) and inactive,inactive,inactive,inactive,–,inactive,inactive,inactive,27.2 µM (active) and 23.7 µM (active),inactive,inactive,inactive,inactive,inactive,inactive,inactive,–,inactive,inactive,–
CC1(C)C(C=C(Cl)Cl)C1C(=O)OCc1cccc(Oc2ccccc2)c1 (stereo unspecified),inactive,inactive,inactive,inactive,inactive,inactive,inactive,inactive,–,inactive,inactive,inactive,inactive,inactive,–,–,inactive,–,inactive,inactive
CC(=O)Oc1ccc(C(c2ccc(OC(C)=O)cc2)c2ccccn2)cc1,inactive,–,inactive,inactive,inactive,inactive,–,inactive,inactive,inactive,inactive,inactive,–,–,inactive,2.16 µM (active) and 3.76 µM (active),–,–,inactive,inactive
c1ccc2cc3ccccc3cc2c1,inactive,inactive,inactive,inactive,inactive,inactive,inactive,inactive,inactive,inactive,inactive,inactive,–,inactive,inactive,–,inactive,–,–,–
COC(=O)c1ccc(C)cc1,inactive,inactive,inactive,inactive,inactive,inactive,inactive,inactive,inactive,inactive,inactive,inactive,–,inactive,–,–,inactive,inactive,inactive,–
CC[C@]12CCCN3CCc4c(n(c5ccccc45)[C@@](O)(C(=O)OC)C1)[C@@H]32,inactive,inactive,inactive,inactive,–,–,inactive,inactive,inactive,inactive,inactive,inactive,inactive,inactive,–,–,–,–,–,inactive
Cc1ccc2c(c1)C(=O)OC2=O,inactive,inactive,inactive,inactive,–,–,inactive,inactive,inactive,inactive,inactive,inactive,–,inactive,inactive,inactive,–,–,inactive,–
CCOC(=O)C(C)Oc1ccc(Oc2cnc3cc(Cl)ccc3n2)cc1 (stereo unspecified),inactive,inactive,inactive,inactive,inactive,inactive,inactive,inactive,inactive,inactive,inactive,inactive,–,–,–,–,–,–,–,–
C=C[Si](OCCOC)(OCCOC)OCCOC,inactive,inactive,inactive,inactive,inactive,inactive,inactive,inactive,inactive,inactive,inactive,inactive,inactive,inactive,–,–,inactive,–,–,–
CCCCCC1C(=O)CCC1CC(=O)OC (stereo unspecified),inactive,inactive,inactive,inactive,inactive,inactive,inactive,inactive,inactive,inactive,inactive,inactive,inactive,inactive,–,–,inactive,inactive,inactive,–
IC(I)I,15.3 µM (active) and inactive,inactive,inactive,inactive,–,inactive,inactive,inactive,inactive,inactive,inactive,inactive,inactive,inactive,inactive,inactive,–,–,inactive,–
CCCCCC=O,inactive,inactive,inactive,inactive,inactive,inactive,inactive,inactive,inactive,inactive,inactive,inactive,inactive,inactive,–,–,inactive,–,inactive,–
COc1ccc(-c2coc3cc(O)cc(O)c3c2=O)cc1,17.4 µM (active) and inactive,inactive,38.6 µM (active),inactive,21.9 µM (active) and 9.69 µM (active),inactive,inactive,inactive,6.11 µM (active),inactive,–,inactive,–,inactive,–,–,inactive,inactive,inactive,–
CCCN1C=CN(C)C1,inactive,inactive,inactive,inactive,inactive,inactive,inactive,inactive,inactive,inactive,inactive,inactive,inactive,inactive,–,–,inactive,–,–,–
